# High-throughput results (PubChem BioAssay)
# UGM FP inh: Mtb UDP-galactopyranose mutase inhibition; 320,000 tested, 0.06% active; P9WIQ1; purified UGM, fluorescence polarization probe displacement; inhibition, % at 10 µM; AID 504406; in the data active means inhibition above about 10%, passing the limit was not always enough; inconclusive means no clear call, values can overlap the other calls
# FadD28 FP inh: inhibitors of Mycobacterium tuberculosis FadD28 bisubstrate binding. AID 588549. 360,000 tested, 0.22% active. FadD28 bisubstrate probe binding, fluorescence polarization. inhibition, % at 12.5 µM; in the data active means inhibition above about 8.5%, passing the limit was not always enough; inconclusive means no clear call, values can overlap the other calls
# BioA inh: BioA (M. tuberculosis) enzyme inhibition; purified M. tuberculosis BioA enzyme, plate reader; inhibition, % at 9.99 µM; 360,000 tested, 0.096% active; AID 602481; in the data active means inhibition above about 40%; inconclusive means no clear call, values can overlap the other calls
# TcdB inh: blocks C. difficile toxin B glycohydrolase activity; inhibition, % at 9.99 µM; AID 652162; P18177; TcdB glycohydrolase enzymatic assay, plate reader; 350,000 tested, 0.24% active; in the data active means inhibition above about 10%
# Rv3671c protease: inhibitors of M. tuberculosis serine protease Rv3671c; inhibition, % at 5.96 µM; 320,000 tested, 0.048% active; P9WHR9; in the data active means inhibition above about 38%;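 further: extracellular domain of Rv3671c used as enzyme; 0% = enzyme with DMSO and 100% = no enzyme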
# Target sequence (P9WHR9 whole entry, looked up, the tested form may be a part): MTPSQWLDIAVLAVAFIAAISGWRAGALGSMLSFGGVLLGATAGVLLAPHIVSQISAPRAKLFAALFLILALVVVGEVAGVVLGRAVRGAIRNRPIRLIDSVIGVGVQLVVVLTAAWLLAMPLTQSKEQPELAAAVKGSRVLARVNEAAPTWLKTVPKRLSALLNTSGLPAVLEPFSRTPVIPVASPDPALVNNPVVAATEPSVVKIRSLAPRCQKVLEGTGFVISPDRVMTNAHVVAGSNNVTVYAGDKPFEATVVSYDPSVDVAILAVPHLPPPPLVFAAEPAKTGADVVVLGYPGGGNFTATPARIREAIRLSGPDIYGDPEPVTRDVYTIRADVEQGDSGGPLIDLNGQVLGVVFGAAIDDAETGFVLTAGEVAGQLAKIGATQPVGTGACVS
# RecA splice inh: blocks M. tuberculosis RecA intein splicing | cell-free RecA intein splicing, fluorescence | inhibition, % (concentration not given with the values) | 290,000 tested, 0.75% active | AID 2221; in the data active means inhibition above about 30%; inconclusive means no clear call, values can overlap the other calls;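 further: 0% = vehicle wells and 100% = reference inhibitor control wells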
# GFP chromo cs: counter-screen GFP chromophore formation inhibition | cell-free GFP chromophore formation, fluorescence | 2,100 tested, 83% active | shares compounds with RecA splice inh | EC50, µM; call rule not given here
# Numbers without * were called inactive; ? = inconclusive; . = not tested or not shown; ! = not active in a repeat. In the library only some 0.97% were active in any assay of this set; here they are far more common.
SMILES,UGM FP inh,FadD28 FP inh,BioA inh,TcdB inh,Rv3671c protease,RecA splice inh,GFP chromo cs
Cn1c(SCC(=O)NCc2ccc(F)cc2)nc2ccccc21,3,-4,-3,.,-5,31*,>38
CCOC(=O)/C(C#N)=C/c1cccc(C)c1,-2,-4,-1,0,.,-4,.
COc1ccc(/C=C2\SC(=S)N(NC(=O)c3ccncc3)C2=O)cc1OC,0,.,.,.,-8,-5,.
COc1cc(C(c2c(C)[nH][nH]c2=O)c2c(C)[nH][nH]c2=O)cc(Cl)c1O,-2,-4,0,1,1,88*,0.74*
Cc1ccc(NC(=O)c2nc(S(=O)(=O)Cc3ccccc3C)ncc2Cl)cc1C,2,-3,0,1,-32,39*,1.3*
Nc1ccc(N)c(C(=O)O)c1,1,?,-6,.,-5,57*,9.7*
COc1ccc(/C=N/NC(=O)c2nn(-c3ccc(Cl)cc3)c(=O)c3c(N)scc23)cc1,-1,0,0,.,-21,40*,17*
Cc1cc(C)n2nc(SCC(=O)N3CCC4(CC3)OCCO4)nc2n1,0,-6,5,.,12,0,.
COc1ccccc1N(C(=O)CCl)c1cn(C(C)=O)c2ccccc12,0,-2,4,1,0,51*,23*
COc1ccc2[nH]c3c(Cl)ncnc3c2c1,1,-2,.,1,-2,76*,>38
CC(C)c1cn(CC[C@H]2CC[C@@H](NS(=O)(=O)c3ccc(Cl)cc3)[C@@H](CO)O2)nn1,.,.,1,-1,.,.,.
Cc1cccc(CSc2nc(N)c(C#N)c(-c3cccs3)c2C#N)c1,4,-3,-2,.,-90,3,.
COc1cc(/C=C2\CCCc3c2nc2ccccc2c3C(=O)O)cc(OC)c1O,1,-4,-1,-9,0,-10,.
O=C(NCC[C@@H]1CC[C@@H](NS(=O)(=O)c2ccccc2)[C@@H](CO)O1)c1ccc2c(c1)OCO2,.,.,-3,1,.,.,.
COc1cc2c(cc1OC)-c1c3c(cc4c1[C@@H](C2)N(C)CC4)OCO3,1,1,0,-9,-132,44*,21*
N#CC1(NC(=O)COC(=O)c2cc(O)c3ccccc3c2O)CCCCC1,-3,2,1,.,-83,81*,4.8*
ClCc1nnc(-c2cc3c(s2)CCCC3)o1,.,-4,.,1,.,39*,28*
COC(=O)c1c(C)oc2ccc(N(C(=O)c3ccncc3)S(=O)(=O)c3ccc(C)cc3)cc12,0,-8,-1,.,-23,12,.
CCCc1nnc(NC(=O)c2nc(S(=O)(=O)Cc3ccc(C)cc3)ncc2Cl)s1,0,-3,-1,0,2,85*,>38
CCOC(=O)C(C#N)C(c1cccnc1)c1c(C)[nH][nH]c1=O (stereo unspecified),-1,-1,-2,.,-8,78*,11*
COc1ccc2c3c(n(C)c2c1)[C@@H](CO)N(C)CC31CCN(C(=O)Nc2c(C)noc2C)CC1,.,.,.,1,.,.,.
Cc1noc2ncnc(Sc3ccccc3Cl)c12,2,-1,0,.,1,45*,38*
O=C(O)c1cccc(NC(=O)c2cccc(S(=O)(=O)Nc3cccc([N+](=O)[O-])c3)c2)c1,3,-3,-1,0,5,-3,.
COC(=O)Cc1[nH]nc2c1C(c1ccc(O)c(OC)c1)C(C#N)=C(N)O2 (stereo unspecified),-2,1,-3,-4,4,77*,31*
Cc1ccc(C(c2c(C)[nH][nH]c2=O)c2c(C)[nH][nH]c2=O)cc1,-1,-2,0,-2,-6,98*,0.54*
SMILES,UGM FP inh,FadD28 FP inh,BioA inh,TcdB inh,Rv3671c protease,RecA splice inh,GFP chromo cs
CCN(CC)CCOc1ccc(/C(=C(/Cl)c2ccccc2)c2ccccc2)cc1,-3,-6,1,1,1,32*!,20*
O=[N+]([O-])c1c(NCCCO)cc(SCc2ccco2)c2nonc12,2,0,.,7,-2,65*,27*
CCOC(=O)N/N=C\c1ccc(OC(=O)c2ccco2)cc1,-1,-4,2,0,4,34*,>38
N#CC1=C(N)C(C#N)(C#N)C(c2cccnc2)C2CN(C(=O)OCc3ccccc3)CC=C12 (stereo unspecified),2,-1,3,0,-1,45*,4.4*
Cc1ccc(S(=O)(=O)N(C)C[C@@H]2Oc3ccc(NS(C)(=O)=O)cc3CC(=O)N([C@@H](C)CO)C[C@@H]2C)cc1,.,.,.,-3,.,.,.
O=C(C[C@@H]1C=C[C@@H](NC(=O)C2CCOCC2)[C@@H](CO)O1)NCc1ccccc1Cl,.,.,.,-1,.,.,.
O=C1C(Nc2ccc(O)cc2)=C/C(=N/S(=O)(=O)c2cccs2)c2ccccc21,.,3,.,3,.,96*,0.19*
COc1cc(C(c2c(C)[nH][nH]c2=O)c2c(C)[nH][nH]c2=O)cc(OC)c1OC,0,-4,.,-2,-18,96*,0.51*
Cc1c(C(=O)NN)nn(-c2ccc(Cl)cc2)c(=O)c1C#N,0,-1,.,1,-14,43*,31*
CC(=O)Nc1ccc(NC(=O)c2nc(S(=O)(=O)Cc3cccc(C)c3)ncc2Cl)cc1,-3,2,1,1,0,31*,20*
Cc1cc(C)c(-c2cc(NC(=O)COC(=O)c3ccc(C#N)cc3)n(-c3ccccc3)n2)cc1C,-1,-2,-1,1,-51,6,.
CCc1cccc2c(C(=O)COC(=O)/C=C/c3ccccc3OC)c[nH]c12,1,4,-1,1,2,14,.
C[C@@H]1CN([C@H](C)CO)C(=O)c2cc(/C=C/c3ccccc3)cnc2O[C@H]1CN(C)C(=O)c1cnccn1,.,.,9,0,.,.,.
COc1cccc(/C=C2\SC(=S)N(CCCC(=O)N(CCO)c3ccccc3)C2=O)c1,1,-1,-1,0,-2,37*,32*
O=C1C(Cl)=C(N2CCOCC2)C(=O)N1c1ccccc1Cl,1,0,-1,1,-16,86*,5.6*
Cc1ccccc1CS(=O)(=O)c1snnc1C,-2,0,.,.,-6,44*,>38
Cc1nn(-c2ccccc2)c2c1C(c1ccc([N+](=O)[O-])cc1)C(C#N)=C(N)O2 (stereo unspecified),0,3,2,0,0,-2,.
COCCN(C(=O)CCl)C(C(=O)NC1CCCCC1)c1ccccc1C (stereo unspecified),1,-1,1,1,4,47*,26*
CC(/C=N/NC(=O)Cc1cc(=O)[nH][nH]1)=C\c1ccccc1,3,-2,0,.,-17,89*,6.7*
CCN(C(=O)c1ccc2c(Cl)c3c(nc2c1)CCC3)c1ccc(C)c(C)c1,-3,-6,1,0,-16,30*,9.1*
C[C@@H]1CN([C@H](C)CO)C(=O)c2cccc(N(C)C)c2O[C@H]1CN(C)C(=O)Nc1ccc(C(F)(F)F)cc1,.,.,2,0,.,.,.
O=C(N/N=C/c1cccnc1)c1ccc([N+](=O)[O-])cc1Cl,2,-2,.,.,0,-5,.
